Experimental findings from ChEMBL document CHEMBL1961873, “Compounds: GSK PKIS; Assays: Nanosyn kinase panel” (2012) are described below.

In assay [1] the target is T1, Mitogen-activated protein kinase 12 (Homo sapiens) (UniProt P53778).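 Note: values are averaged p38gamma kinase inhibition readings, compounds tested at 1 µM.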
T1 sequence (whole entry): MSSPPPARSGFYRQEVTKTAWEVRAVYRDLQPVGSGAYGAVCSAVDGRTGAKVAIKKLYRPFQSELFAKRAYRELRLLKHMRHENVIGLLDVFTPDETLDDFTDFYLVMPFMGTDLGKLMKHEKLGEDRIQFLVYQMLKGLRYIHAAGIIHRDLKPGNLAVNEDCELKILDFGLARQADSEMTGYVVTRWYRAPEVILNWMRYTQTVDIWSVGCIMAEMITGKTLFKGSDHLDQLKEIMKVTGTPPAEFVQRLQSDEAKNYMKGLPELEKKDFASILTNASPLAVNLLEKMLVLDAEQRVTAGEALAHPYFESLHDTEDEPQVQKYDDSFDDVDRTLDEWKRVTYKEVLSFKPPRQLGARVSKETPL
The settings on record: at 1 µM.

Assay [2] concerns the target SRSF protein kinase 1 (Homo sapiens) (UniProt Q96SB4). The settings on record: at 0.1 µM.
Assay [3] shares this target. The settings on record: at 1 µM.
Assay [4] addresses Phosphatidylinositol 4,5-bisphosphate 3-kinase catalytic subunit alpha isoform (Homo sapiens) (UniProt P42336). The settings on record: at 0.1 µM.
The target is the same in assay [5]. The settings on record: at 1 µM.
The target of assay [6] is T2, Phosphatidylinositol 4,5-bisphosphate 3-kinase catalytic subunit delta isoform (Homo sapiens) (UniProt O00329).
T2 sequence (whole entry): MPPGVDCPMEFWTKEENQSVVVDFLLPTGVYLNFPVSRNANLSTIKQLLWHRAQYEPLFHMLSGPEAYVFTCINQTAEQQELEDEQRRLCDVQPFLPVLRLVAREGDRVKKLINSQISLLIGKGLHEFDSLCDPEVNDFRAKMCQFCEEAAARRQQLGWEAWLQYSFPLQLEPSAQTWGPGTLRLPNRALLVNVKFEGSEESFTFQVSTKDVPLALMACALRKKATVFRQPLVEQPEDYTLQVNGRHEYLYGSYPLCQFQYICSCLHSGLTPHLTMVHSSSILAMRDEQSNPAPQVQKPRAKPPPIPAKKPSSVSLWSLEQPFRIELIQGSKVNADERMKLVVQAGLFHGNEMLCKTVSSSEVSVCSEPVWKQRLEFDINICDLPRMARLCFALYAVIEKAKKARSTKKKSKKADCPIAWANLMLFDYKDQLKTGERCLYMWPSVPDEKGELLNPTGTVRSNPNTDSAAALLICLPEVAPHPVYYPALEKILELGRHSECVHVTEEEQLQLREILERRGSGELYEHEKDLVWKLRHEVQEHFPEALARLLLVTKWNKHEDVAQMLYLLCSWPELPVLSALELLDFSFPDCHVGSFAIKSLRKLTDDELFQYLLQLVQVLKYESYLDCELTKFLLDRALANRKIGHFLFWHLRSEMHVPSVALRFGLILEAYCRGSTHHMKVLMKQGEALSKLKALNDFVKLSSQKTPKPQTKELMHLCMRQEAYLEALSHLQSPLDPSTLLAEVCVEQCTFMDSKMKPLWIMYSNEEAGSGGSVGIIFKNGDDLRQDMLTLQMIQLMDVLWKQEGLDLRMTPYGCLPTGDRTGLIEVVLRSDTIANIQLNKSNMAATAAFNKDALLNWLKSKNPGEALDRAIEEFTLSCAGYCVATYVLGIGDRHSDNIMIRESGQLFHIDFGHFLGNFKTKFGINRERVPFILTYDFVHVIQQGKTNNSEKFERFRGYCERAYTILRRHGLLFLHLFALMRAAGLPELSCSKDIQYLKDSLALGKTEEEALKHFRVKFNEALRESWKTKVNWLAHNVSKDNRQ
The settings on record: at 0.1 µM.

Assay [7] addresses T2, Phosphatidylinositol 4,5-bisphosphate 3-kinase catalytic subunit delta isoform (Homo sapiens). The settings on record: at 1 µM.
Assay [8] has as its target Phosphatidylinositol 4-kinase beta (Homo sapiens) (UniProt Q9UBF8). The settings on record: at 0.1 µM.
For assay [9] the target is unchanged. The settings on record: at 1 µM.
The target of assay [10] is Sphingosine kinase 1 (Homo sapiens) (UniProt Q9NYA1). The settings on record: at 0.1 µM.
Assay [11] has the same target. The settings on record: at 1 µM.
Assay [12] addresses T3, Sphingosine kinase 2 (Homo sapiens) (UniProt Q9NRA0).
T3 sequence (whole entry): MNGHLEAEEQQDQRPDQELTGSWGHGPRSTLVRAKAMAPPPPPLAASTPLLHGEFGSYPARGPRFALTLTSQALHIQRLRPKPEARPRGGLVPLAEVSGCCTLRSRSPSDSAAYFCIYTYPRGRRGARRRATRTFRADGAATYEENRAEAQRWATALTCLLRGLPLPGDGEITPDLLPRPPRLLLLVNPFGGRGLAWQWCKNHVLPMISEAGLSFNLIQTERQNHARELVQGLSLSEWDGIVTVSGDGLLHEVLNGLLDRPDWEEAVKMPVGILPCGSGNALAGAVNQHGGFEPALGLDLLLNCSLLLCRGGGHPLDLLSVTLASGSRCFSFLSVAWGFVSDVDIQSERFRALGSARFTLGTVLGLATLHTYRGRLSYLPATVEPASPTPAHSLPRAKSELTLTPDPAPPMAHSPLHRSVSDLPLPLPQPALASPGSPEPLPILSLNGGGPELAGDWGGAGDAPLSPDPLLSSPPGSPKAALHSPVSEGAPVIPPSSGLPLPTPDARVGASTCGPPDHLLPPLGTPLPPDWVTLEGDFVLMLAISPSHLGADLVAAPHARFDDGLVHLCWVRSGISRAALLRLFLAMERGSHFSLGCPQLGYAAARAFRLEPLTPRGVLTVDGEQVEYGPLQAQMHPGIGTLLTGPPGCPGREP
The settings on record: at 0.1 µM.

The target of assay [13] is T3, Sphingosine kinase 2 (Homo sapiens). The settings on record: at 1 µM.
The target of assay [14] is Casein kinase II subunit alpha (Homo sapiens) (UniProt P68400). The settings on record: at 0.1 µM.
For assay [15] the target is unchanged. The settings on record: at 1 µM.
Assay [16] concerns the target T4, Inhibitor of nuclear factor kappa-B kinase subunit alpha (Homo sapiens) (UniProt O15111).
T4 sequence (whole entry): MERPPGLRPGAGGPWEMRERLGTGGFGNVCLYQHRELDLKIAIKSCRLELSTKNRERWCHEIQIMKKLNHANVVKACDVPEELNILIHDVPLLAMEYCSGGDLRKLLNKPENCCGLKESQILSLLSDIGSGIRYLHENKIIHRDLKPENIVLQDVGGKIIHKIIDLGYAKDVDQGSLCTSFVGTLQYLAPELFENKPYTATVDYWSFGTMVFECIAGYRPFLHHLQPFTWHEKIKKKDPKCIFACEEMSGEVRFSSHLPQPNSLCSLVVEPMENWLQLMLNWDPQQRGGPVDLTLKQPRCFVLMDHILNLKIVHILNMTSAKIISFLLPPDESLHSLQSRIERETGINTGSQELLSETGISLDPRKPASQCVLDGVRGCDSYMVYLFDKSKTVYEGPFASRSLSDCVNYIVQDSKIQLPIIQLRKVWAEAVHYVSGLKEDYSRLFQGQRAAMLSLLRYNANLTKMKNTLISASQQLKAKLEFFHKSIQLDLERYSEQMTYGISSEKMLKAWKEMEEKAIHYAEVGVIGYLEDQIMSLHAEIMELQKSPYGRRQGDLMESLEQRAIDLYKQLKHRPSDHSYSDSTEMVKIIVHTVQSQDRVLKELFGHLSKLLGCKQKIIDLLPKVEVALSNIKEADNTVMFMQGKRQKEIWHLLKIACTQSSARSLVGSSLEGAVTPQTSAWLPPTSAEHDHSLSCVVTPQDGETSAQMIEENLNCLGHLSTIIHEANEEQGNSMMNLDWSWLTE
The settings on record: at 0.1 µM.

The target in assay [17] is T4, Inhibitor of nuclear factor kappa-B kinase subunit alpha (Homo sapiens). The settings on record: at 1 µM.
Assay [18] deals with T5, Inhibitor of nuclear factor kappa-B kinase subunit beta (Homo sapiens) (UniProt O14920).
T5 sequence (whole entry): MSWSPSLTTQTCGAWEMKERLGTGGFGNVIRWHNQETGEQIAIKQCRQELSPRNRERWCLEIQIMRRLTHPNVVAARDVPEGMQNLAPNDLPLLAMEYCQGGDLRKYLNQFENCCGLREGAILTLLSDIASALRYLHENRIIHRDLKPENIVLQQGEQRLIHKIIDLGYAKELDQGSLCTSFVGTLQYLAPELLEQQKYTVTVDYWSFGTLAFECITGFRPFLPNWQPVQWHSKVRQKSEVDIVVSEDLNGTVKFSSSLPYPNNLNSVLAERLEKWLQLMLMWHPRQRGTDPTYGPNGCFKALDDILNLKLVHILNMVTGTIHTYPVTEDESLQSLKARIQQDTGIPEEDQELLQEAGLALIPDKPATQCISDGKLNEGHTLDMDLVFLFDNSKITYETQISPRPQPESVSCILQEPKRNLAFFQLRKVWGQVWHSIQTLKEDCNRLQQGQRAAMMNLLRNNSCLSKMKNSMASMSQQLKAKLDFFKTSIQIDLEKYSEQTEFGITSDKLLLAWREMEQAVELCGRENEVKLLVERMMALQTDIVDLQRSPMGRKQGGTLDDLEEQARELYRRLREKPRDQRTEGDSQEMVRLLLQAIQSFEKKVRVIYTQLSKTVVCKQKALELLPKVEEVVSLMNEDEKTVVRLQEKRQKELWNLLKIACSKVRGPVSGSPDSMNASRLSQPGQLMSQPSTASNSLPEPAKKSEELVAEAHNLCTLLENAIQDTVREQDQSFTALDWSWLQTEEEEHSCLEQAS
The settings on record: at 0.1 µM.

The target of assay [19] is T5, Inhibitor of nuclear factor kappa-B kinase subunit beta (Homo sapiens). The settings on record: at 1 µM.
Assay [20] concerns the target T6, Inhibitor of nuclear factor kappa-B kinase subunit epsilon (Homo sapiens) (UniProt Q14164).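 Note: mean inhibition of IKKε reported, from the GSK PKIS dataset.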
T6 sequence (whole entry): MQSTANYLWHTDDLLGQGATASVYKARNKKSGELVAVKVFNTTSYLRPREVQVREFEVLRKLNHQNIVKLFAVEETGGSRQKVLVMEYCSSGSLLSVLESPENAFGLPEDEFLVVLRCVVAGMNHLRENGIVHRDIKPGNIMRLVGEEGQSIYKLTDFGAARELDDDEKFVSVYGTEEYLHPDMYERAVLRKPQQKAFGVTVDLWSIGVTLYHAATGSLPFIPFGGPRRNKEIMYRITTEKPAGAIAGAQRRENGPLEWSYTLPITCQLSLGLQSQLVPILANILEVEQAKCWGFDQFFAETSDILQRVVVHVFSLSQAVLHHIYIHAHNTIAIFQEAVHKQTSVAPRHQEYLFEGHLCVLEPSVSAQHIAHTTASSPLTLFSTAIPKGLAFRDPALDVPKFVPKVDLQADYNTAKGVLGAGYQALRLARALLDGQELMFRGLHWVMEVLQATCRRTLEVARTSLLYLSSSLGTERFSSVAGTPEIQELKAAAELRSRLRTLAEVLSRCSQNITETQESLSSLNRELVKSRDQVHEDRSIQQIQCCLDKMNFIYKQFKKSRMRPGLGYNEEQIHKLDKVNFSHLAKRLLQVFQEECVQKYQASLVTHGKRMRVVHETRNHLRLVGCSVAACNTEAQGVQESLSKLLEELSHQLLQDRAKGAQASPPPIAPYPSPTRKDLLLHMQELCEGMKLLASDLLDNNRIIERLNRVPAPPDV
The settings on record: at 0.1 µM.

Chain of Casein kinase II subunit alpha (Homo sapiens) (P68400 whole entry, looked up): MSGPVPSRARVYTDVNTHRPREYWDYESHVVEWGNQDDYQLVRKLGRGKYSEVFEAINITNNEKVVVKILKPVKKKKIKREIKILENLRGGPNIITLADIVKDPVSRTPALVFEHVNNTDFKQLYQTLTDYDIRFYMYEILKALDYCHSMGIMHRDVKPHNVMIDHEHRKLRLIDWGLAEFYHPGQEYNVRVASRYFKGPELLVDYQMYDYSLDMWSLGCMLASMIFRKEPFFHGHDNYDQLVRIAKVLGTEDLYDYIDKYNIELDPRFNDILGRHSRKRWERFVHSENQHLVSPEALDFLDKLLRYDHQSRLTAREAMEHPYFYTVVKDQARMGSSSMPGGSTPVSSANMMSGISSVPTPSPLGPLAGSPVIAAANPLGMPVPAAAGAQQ
Chain of Phosphatidylinositol 4-kinase beta (Homo sapiens) (Q9UBF8 2-816 limits assumed): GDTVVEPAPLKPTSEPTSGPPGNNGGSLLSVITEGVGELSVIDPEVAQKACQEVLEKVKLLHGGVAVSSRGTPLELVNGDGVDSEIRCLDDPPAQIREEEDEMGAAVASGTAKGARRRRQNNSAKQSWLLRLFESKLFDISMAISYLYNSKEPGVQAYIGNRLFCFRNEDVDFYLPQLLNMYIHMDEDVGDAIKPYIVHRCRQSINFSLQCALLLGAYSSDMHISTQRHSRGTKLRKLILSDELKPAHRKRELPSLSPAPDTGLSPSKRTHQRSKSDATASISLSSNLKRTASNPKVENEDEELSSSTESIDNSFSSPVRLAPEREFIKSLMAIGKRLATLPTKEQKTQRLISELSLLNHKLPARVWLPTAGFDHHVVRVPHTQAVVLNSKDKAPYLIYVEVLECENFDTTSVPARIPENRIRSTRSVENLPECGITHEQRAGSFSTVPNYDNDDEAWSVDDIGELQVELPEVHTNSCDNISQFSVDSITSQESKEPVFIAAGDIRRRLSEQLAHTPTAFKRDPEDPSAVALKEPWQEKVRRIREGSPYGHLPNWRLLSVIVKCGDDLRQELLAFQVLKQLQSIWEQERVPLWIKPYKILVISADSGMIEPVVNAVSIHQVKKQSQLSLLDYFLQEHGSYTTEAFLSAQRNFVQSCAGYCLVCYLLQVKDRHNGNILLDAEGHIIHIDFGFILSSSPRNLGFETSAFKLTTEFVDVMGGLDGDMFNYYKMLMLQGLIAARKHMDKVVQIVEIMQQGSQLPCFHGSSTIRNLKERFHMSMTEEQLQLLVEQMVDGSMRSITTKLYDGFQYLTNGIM
Chain of SRSF protein kinase 1 (Homo sapiens) (Q96SB4 whole entry): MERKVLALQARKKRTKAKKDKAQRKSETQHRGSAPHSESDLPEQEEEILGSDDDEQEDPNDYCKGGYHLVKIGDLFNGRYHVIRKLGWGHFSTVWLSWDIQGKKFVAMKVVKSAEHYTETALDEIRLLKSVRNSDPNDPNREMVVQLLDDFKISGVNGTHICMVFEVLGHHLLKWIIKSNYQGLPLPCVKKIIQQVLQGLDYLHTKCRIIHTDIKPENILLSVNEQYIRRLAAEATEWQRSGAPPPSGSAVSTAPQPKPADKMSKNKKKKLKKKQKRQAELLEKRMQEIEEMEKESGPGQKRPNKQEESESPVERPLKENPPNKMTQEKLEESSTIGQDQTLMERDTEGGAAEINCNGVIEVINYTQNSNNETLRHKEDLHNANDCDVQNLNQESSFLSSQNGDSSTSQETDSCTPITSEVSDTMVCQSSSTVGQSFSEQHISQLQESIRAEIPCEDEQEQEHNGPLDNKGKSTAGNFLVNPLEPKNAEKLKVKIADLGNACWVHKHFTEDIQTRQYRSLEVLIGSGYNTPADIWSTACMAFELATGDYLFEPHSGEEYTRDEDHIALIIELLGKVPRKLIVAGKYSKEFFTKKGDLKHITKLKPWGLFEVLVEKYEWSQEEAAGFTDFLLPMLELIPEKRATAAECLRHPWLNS
Chain of Sphingosine kinase 1 (Homo sapiens) (Q9NYA1 whole entry): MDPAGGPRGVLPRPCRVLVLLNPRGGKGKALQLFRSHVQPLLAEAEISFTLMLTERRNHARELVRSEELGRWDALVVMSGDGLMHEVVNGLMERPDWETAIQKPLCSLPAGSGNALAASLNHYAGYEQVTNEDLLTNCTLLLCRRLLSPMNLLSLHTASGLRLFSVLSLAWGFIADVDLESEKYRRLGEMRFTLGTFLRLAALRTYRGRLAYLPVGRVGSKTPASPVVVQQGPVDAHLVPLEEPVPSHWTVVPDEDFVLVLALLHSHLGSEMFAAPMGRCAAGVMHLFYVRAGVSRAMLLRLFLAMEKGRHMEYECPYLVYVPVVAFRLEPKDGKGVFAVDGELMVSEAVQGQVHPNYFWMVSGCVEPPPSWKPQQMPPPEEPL
Chain of Phosphatidylinositol 4,5-bisphosphate 3-kinase catalytic subunit alpha isoform (Homo sapiens) (P42336 whole entry, canonical isoform): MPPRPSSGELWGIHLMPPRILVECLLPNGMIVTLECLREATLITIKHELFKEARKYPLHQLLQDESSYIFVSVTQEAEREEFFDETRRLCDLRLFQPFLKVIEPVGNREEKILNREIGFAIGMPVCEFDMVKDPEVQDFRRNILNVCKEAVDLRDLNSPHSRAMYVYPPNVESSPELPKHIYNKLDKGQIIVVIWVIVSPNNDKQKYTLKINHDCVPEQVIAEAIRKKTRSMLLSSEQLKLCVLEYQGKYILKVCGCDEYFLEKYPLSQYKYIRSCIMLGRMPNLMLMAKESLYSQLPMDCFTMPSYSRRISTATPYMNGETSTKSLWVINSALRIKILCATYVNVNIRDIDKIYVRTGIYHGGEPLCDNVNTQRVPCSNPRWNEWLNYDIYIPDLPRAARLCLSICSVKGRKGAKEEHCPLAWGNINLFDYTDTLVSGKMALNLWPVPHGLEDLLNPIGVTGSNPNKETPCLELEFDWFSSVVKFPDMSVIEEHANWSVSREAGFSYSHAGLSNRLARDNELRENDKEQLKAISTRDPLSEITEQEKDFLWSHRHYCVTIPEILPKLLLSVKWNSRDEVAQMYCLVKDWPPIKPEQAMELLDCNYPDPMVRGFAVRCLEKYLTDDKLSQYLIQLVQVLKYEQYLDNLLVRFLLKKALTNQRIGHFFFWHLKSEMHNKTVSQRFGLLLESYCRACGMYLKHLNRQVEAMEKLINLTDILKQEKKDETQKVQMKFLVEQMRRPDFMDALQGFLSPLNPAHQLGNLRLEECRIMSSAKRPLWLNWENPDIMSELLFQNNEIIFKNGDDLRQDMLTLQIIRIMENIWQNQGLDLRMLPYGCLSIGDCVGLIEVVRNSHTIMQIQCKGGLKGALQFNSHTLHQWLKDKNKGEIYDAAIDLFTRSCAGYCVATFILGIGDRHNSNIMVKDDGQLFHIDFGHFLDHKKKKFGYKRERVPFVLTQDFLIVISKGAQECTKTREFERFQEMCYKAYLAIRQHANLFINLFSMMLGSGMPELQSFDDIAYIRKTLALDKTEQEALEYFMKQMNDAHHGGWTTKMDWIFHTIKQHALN

On to `OCc1ccc(-c2nc(-c3ccccn3)c(-c3ccc4c(c3)OCO4)[nH]2)cc1`, for which the inhibition in assay [1] is 2.49%; in [2], -1.33%; in assay [3], -3.19%; in [4], 3.36%; in [5], 2.23%; in assay [6] it was 1.52%. For the same compound, the inhibition in [7] is 3.07%; in assay [8], -1.63%; in assay [9], -0.21%; in assay [10], 0%; in assay [11], -4.68%; in [12] it was -0.11%. In addition, the inhibition in assay [13] is 0.5%; in assay [14] it was 2.74%; in assay [15] it was -0.37%; in assay [16] it was 6.97%; in assay [17], 8.08%; in [18] it was 5.29%. Besides, the inhibition amounted to 4.72% in assay [19] and 4.91% in assay [20].

On to `COc1ccc(-c2nn3ncccc3c2-c2ccnc(Nc3cccc(C(F)(F)F)c3)n2)cc1`, for which the inhibition is 2.35% in assay [1]; -2.17% in assay [2]; -1.48% in assay [3]; 2.28% in [4]; 2.8% in [5]; -0.05% in assay [6]. Moreover, the inhibition is 2.34% in assay [7]; 4.99% in [8]; -1.04% in assay [9]; 0.03% in assay [10]; 1.42% in assay [11]; -1.04% in assay [12]. The inhibition in [13] was -0.08%; in [14] it was 6.68%; in [15] it was 1.12%; in assay [16], 3.17%; in assay [17] it was 8.21%; in [18], 3.3%. The figures for the inhibition in assay [19] and in assay [20] were 4.64% and 4.96%, respectively.

Consider `CCS(=O)(=O)c1ccc(OC)c(Nc2ncc(-c3cccc(OC)c3)o2)c1`, for which the inhibition in assay [1] was 2.08%; in assay [2] it was -1.9%; in assay [3] it was -1.28%; in assay [4] it was 1.81%; in [5] it was 2%; in assay [6] it was 3.48%. Moreover, the inhibition was 3.98% in assay [7]; 3.39% in assay [8]; -0.15% in assay [9]; -0.07% in assay [10]; 1.37% in assay [11]; 0% in assay [12]. For the same compound, the inhibition in [13] was -2%; in assay [14] it was 5.03%; in assay [15], 29.3%; in [16], 5.66%; in [17], -4.47%; in assay [18], 3.95%. Further, the figures for the inhibition in [19] and in [20] were 1.16% and 0.74%, respectively.
